# Assay results: ChEMBL document CHEMBL2218924, “A broad activity screen in support of a chemogenomic map for kinase signalling research and drug discovery” (Biochem J, 2013)
# What was measured:
# [1] = target: T1, Ephrin type-A receptor 3 (Homo sapiens) (UniProt P29320); details: at 10 µM
# T1 sequence (whole entry): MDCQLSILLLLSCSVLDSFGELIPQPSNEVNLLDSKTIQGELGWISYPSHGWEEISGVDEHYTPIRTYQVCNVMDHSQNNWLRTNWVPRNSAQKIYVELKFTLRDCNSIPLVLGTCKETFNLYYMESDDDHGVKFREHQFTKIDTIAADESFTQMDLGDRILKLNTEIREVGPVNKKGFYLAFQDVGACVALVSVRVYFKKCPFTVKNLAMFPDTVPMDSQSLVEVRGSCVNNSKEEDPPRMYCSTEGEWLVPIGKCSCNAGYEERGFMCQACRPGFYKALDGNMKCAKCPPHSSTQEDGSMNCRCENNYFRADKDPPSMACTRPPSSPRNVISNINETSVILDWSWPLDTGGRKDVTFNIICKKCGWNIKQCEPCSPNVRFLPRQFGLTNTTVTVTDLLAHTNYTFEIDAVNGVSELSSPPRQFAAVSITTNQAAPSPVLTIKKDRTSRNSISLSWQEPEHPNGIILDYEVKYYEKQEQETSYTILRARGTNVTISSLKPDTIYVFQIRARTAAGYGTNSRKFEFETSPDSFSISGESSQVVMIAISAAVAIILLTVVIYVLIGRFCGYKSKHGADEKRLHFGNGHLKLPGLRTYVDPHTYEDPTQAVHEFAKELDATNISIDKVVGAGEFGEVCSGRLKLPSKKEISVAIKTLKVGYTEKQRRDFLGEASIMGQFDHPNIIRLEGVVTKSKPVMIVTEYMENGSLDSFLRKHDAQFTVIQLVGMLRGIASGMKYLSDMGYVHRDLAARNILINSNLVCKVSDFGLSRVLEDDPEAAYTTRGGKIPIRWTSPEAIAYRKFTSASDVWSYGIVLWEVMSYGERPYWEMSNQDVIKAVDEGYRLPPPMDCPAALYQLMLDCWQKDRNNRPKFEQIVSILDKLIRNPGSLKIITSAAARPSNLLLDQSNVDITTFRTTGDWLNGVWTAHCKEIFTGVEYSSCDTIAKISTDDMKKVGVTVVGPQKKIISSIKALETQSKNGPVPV
# [2] = target: Ephrin type-A receptor 7 (Homo sapiens) (UniProt Q15375); details: at 10 µM
# [3] = target: Receptor tyrosine-protein kinase erbB-4 (Homo sapiens) (UniProt Q15303); details: at 1 µM
# [4] = target: Receptor tyrosine-protein kinase erbB-4 (Homo sapiens) (UniProt Q15303); details: at 10 µM
# [5] = target: T2, Ephrin type-B receptor 3 (Homo sapiens) (UniProt P54753); details: at 10 µM
# T2 sequence (whole entry): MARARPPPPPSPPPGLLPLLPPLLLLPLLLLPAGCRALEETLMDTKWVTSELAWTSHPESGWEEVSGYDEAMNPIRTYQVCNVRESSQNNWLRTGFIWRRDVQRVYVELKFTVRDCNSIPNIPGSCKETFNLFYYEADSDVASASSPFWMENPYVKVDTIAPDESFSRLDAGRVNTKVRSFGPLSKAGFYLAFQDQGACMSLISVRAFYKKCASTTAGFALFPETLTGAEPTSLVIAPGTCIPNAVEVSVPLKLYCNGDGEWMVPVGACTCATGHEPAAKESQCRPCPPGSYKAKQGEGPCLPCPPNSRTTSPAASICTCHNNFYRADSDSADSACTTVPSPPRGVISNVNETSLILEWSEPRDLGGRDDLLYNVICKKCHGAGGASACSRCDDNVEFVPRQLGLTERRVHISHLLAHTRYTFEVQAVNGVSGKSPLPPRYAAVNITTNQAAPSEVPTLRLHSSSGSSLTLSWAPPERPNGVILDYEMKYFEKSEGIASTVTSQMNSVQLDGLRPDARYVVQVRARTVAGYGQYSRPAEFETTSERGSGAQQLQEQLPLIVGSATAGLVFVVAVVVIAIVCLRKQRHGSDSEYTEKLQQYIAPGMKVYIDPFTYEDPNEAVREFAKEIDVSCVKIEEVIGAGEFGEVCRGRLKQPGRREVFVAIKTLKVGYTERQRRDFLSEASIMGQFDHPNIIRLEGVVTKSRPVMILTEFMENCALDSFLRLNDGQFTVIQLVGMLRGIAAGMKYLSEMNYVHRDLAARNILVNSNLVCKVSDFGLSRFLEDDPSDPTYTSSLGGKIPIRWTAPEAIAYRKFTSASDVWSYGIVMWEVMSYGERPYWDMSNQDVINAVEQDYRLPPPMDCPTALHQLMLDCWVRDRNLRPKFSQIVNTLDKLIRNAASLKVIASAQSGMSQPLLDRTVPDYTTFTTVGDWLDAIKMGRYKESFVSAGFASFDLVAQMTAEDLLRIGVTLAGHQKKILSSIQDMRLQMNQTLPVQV
# [6] = target: T3, Ephrin type-B receptor 4 (Homo sapiens) (UniProt P54760); details: at 1 µM
# T3 sequence (whole entry): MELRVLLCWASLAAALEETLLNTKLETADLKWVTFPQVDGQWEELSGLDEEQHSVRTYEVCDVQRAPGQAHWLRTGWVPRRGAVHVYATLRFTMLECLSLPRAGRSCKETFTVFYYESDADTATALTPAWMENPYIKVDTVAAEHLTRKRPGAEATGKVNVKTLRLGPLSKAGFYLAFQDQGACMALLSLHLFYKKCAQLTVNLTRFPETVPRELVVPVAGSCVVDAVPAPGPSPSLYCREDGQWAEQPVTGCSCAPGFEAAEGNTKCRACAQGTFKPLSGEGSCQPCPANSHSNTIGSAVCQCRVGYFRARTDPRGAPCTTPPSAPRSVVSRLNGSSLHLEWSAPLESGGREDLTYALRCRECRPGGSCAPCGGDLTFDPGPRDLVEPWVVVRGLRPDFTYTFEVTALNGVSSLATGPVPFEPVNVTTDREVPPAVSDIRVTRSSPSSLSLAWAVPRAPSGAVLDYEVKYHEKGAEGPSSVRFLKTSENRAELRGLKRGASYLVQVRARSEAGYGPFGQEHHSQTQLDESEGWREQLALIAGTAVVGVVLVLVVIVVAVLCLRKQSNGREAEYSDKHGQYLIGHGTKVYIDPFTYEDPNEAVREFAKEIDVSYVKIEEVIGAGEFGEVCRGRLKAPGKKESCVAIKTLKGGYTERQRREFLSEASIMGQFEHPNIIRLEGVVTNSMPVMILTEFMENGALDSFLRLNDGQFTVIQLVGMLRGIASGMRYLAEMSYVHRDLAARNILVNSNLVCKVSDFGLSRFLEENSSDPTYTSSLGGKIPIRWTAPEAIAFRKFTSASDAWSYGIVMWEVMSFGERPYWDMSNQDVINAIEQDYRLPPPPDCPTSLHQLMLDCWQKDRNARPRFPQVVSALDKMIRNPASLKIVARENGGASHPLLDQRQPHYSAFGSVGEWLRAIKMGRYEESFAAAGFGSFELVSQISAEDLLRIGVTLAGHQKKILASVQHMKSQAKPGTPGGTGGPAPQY
# [7] = target: T3, Ephrin type-B receptor 4 (Homo sapiens); details: at 10 µM
# [8] = target: Focal adhesion kinase 1 (Homo sapiens) (UniProt Q05397); details: at 1 µM
# Chain of Focal adhesion kinase 1 (Homo sapiens) (Q05397 2-1052 limits assumed): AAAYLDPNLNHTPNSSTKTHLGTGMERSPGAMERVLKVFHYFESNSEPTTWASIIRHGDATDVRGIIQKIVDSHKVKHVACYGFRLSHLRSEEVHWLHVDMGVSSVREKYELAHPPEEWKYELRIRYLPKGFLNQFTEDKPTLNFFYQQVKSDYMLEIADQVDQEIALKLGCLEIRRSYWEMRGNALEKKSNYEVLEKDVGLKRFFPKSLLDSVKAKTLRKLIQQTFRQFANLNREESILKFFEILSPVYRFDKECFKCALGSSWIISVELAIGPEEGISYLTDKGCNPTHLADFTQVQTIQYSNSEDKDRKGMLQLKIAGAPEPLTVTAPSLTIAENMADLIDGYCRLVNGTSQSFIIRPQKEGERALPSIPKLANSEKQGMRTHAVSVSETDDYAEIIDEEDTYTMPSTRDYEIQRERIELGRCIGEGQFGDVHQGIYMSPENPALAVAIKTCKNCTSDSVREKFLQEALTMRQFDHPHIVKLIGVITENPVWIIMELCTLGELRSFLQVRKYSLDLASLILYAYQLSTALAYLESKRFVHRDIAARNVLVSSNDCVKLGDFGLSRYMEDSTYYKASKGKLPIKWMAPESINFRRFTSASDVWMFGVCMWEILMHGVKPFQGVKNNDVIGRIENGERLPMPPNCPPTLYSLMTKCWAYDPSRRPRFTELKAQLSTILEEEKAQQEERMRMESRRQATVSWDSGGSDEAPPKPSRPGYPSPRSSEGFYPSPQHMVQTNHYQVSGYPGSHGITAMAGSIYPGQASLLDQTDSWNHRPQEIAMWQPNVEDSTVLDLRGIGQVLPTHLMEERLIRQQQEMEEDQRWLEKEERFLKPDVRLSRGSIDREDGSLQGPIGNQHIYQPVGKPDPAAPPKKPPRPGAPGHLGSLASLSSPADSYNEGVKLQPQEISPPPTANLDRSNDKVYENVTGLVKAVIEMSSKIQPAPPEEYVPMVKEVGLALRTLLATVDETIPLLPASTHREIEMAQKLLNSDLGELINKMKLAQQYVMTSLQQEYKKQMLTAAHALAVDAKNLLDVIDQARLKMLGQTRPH
# Chain of Receptor tyrosine-protein kinase erbB-4 (Homo sapiens) (Q15303 whole entry): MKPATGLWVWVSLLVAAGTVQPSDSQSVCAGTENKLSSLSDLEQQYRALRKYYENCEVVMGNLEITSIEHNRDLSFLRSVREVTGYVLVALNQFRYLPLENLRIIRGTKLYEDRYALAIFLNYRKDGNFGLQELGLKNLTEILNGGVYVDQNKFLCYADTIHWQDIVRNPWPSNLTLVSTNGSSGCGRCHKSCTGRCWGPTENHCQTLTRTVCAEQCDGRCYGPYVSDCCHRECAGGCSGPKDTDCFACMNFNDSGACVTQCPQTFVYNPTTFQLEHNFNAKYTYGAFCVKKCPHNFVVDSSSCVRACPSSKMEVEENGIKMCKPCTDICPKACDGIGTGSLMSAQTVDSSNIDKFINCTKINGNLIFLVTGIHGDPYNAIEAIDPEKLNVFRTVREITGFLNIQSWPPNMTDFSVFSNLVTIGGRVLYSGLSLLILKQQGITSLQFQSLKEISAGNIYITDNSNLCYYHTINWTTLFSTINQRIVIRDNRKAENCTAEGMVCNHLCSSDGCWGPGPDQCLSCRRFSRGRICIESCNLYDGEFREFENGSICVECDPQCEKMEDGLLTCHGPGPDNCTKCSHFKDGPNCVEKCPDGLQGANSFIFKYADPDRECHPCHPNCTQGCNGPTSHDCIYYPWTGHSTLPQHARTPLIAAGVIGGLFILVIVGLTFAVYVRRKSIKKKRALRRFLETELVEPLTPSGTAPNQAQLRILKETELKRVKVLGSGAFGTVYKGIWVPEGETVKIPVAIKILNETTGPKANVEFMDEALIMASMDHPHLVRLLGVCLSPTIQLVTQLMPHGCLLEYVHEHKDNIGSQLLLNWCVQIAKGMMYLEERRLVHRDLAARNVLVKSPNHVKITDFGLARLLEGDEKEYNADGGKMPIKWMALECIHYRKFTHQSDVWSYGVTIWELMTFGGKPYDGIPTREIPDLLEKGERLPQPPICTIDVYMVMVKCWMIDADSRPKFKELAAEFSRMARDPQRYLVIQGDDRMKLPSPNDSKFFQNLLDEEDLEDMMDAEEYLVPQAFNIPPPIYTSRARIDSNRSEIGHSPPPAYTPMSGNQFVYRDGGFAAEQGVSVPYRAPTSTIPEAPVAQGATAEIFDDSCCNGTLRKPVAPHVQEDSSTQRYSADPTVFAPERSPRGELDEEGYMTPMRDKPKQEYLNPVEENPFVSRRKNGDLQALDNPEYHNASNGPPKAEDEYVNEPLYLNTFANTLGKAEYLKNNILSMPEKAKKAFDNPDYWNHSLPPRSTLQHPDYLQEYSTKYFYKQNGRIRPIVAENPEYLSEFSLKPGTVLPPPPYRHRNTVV
# Chain of Ephrin type-A receptor 7 (Homo sapiens) (Q15375 28-998 limits assumed): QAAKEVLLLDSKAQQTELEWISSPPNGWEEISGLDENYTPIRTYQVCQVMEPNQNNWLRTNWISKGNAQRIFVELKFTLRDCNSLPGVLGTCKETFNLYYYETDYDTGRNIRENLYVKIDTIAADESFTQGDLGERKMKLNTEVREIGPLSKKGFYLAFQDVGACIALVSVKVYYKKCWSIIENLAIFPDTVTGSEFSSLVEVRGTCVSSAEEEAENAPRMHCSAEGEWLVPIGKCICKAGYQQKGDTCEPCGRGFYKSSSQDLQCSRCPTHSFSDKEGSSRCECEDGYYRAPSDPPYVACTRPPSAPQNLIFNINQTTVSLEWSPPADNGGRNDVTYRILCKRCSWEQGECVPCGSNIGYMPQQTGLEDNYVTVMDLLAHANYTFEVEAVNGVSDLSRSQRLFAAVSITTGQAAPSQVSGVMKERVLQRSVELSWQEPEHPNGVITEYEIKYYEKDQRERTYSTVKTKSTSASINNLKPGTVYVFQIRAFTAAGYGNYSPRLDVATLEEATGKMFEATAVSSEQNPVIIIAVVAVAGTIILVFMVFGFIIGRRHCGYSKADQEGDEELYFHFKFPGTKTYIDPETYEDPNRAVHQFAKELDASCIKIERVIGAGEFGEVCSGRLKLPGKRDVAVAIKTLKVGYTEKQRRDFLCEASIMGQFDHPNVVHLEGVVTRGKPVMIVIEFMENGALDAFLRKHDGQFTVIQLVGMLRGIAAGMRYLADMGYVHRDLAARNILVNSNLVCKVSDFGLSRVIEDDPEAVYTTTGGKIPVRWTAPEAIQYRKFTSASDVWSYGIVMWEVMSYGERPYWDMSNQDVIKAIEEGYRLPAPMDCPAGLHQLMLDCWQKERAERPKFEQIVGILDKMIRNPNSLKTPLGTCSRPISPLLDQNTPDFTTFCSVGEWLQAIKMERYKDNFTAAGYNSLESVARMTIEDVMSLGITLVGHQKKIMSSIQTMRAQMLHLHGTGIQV
Compound,residual activity [1],residual activity [2],residual activity [3],residual activity [4],residual activity [5],residual activity [6],residual activity [7],residual activity [8]
O=c1cc(N2CCOCC2)oc2c(-c3ccccc3)cccc12,77%,79%,79%,65%,–,–,–,–
O=C(Nc1ccc(Cl)cc1)c1ccccc1NCc1ccncc1,–,–,–,–,125%,117%,131%,143%
